Data from PubChem BioAssay AID1159580 (chemical genetic matrix, 2015).
Several values for one entry are separate records, joined by “and”; a condition that tells them apart may be missing. Equal entries are not always repeated. Out of some 5,500 compounds screened, about 2,000 (36%) were called active. Roughly 18% stayed inconclusive and do not appear here. No stated cut-off is given here; in the data, active means normalized growth mostly below about 0.91 (no sharp cut-off); inconclusive means no clear call, values can overlap the other calls; inactive means mostly above about 0.92. Some of the results follow.

Test: chemical genetic growth profiling, strain panel (AID 1159580);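 further: tested at 20 µM; growth read once vehicle control cultures reached saturation at 30 °C; 1 = growth at the plate median or of vehicle wells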
Conditions: S. cerevisiae deletion strains, growth OD

Measured: normalized growth

Oc1c(I)cc(I)c2cccnc12
active: locus YAL013W, strain DEP1, stronger effect = lower value 0.071 | locus YAL021C, strain ccr4, stronger effect = lower value 0.091 | locus YAL026C, strain drs2, stronger effect = lower value 0.0859 | locus YAL030W, strain snc1, stronger effect = lower value 0.0764 | locus YBL061C, strain skt5, stronger effect = lower value 0.0816 | locus YBR009C, strain hhf1, stronger effect = lower value 0.0997 | locus YBR021W, strain FUR4, stronger effect = lower value 0.129 | locus YBR023C, strain chs3, stronger effect = lower value 0.077 | locus YBR171W, strain sec66, stronger effect = lower value 0.114 | locus YBR229C, strain ROT2, stronger effect = lower value 0.0677 | locus YBR231C, strain swc5, stronger effect = lower value 0.0701 | locus YBR279W, strain paf1, stronger effect = lower value 0.0764 | locus YCL011C, strain gbp2, stronger effect = lower value 0.135 | locus YCL016C, strain dcc1, stronger effect = lower value 0.0819 | locus YCL029C, strain bik1, stronger effect = lower value 0.101 | locus YCL061C, strain MRC1, stronger effect = lower value 0.0902 | locus YCL069W, strain vba3, stronger effect = lower value 0.0885 | locus YCR088W, strain abp1, stronger effect = lower value 0.0854 | locus YDL005C, strain med2, stronger effect = lower value 0.104 | locus YDL035C, strain GPR1, stronger effect = lower value 0.067 | locus YDL040C, strain nat1, stronger effect = lower value 0.073 | locus YDL074C, strain BRE1, stronger effect = lower value 0.104 | locus YDL101C, strain DUN1, stronger effect = lower value 0.084 | locus YDL185W, strain tfp1, stronger effect = lower value 0.0824 | locus YDL192W, strain arf1, stronger effect = lower value 0.103 | locus YDR001C, strain nth1, stronger effect = lower value 0.0844 | locus YDR069C, strain doa4, stronger effect = lower value 0.0819 | locus YDR101C, strain arx1, stronger effect = lower value 0.0994 | locus YDR137W, strain rgp1, stronger effect = lower value 0.0996 | locus YDR150W, strain NUM1, stronger effect = lower value 0.078 | locus YDR159W, strain sac3, stronger effect = lower value 0.107 | locus YDR162C, strain NBP2, stronger effect = lower value 0.0632 | locus YDR195W, strain ref2 0.337 | locus YDR297W, strain sur2, stronger effect = lower value 0.0803 | locus YDR318W, strain mcm21, stronger effect = lower value 0.101 | locus YDR334W, strain swr1, stronger effect = lower value 0.0842 | locus YDR335W, strain msn5, stronger effect = lower value 0.0856 | locus YDR388W, stronger effect = lower value 0.0882 | locus YDR392W, strain spt3, stronger effect = lower value 0.13 | locus YDR502C, strain sam2, stronger effect = lower value 0.106 | locus YEL003W, strain gim4, stronger effect = lower value 0.127 | locus YEL037C, strain rad23, stronger effect = lower value 0.0807 | locus YEL061C, strain CIN8 (second series), stronger effect = lower value 0.0847 | locus YEL061C, strain CIN8, stronger effect = lower value 0.073 | locus YER015W, strain faa2, stronger effect = lower value 0.0857 | locus YER016W, strain bim1, stronger effect = lower value 0.0805 | locus YER110C, stronger effect = lower value 0.115 | locus YER111C, strain swi4, stronger effect = lower value 0.103 | locus YER155C, strain BEM2 (second series), stronger effect = lower value 0.126 | locus YER155C, strain BEM2, stronger effect = lower value 0.0881 | locus YER167W, strain BCK2, stronger effect = lower value 0.0711 | locus YFR010W, strain ubp6, stronger effect = lower value 0.0943 | locus YGL078C, strain dbp3, stronger effect = lower value 0.258 | locus YGL086W, strain mad1, stronger effect = lower value 0.0789 | locus YGL167C, strain pmr1, stronger effect = lower value 0.0938 | locus YGL173C, strain kem1, stronger effect = lower value 0.0913 | locus YGL227W, strain vid30, stronger effect = lower value 0.0911 | locus YGL240W, strain doc1, stronger effect = lower value 0.106 | locus YGL248W, strain PDE1, stronger effect = lower value 0.0617 | locus YGL253W, strain hxk2, stronger effect = lower value 0.0781 | locus YGR078C, strain PAC10, stronger effect = lower value 0.0681 | locus YGR135W, strain pre9, stronger effect = lower value 0.102 | locus YGR252W, strain gcn5, stronger effect = lower value 0.308 | locus YHR013C, strain ard1, stronger effect = lower value 0.141 | locus YHR027C, strain rpn1, stronger effect = lower value 0.0845 | locus YHR030C, strain SLT2, stronger effect = lower value 0.0746 and 0.163 | locus YHR079C, strain IRE1 (second series), stronger effect = lower value 0.0873 | locus YHR079C, strain IRE1, stronger effect = lower value 0.135 | locus YHR094C, strain hxt1, stronger effect = lower value 0.0952 | locus YHR129C, strain ARP1, stronger effect = lower value 0.0776 | locus YHR142W, strain chs7, stronger effect = lower value 0.103 | locus YHR200W, strain rpn10, stronger effect = lower value 0.2 | locus YIL066C, strain RNR3, stronger effect = lower value 0.0647 | locus YIL073C, strain SPO22, stronger effect = lower value 0.136 | locus YIL125W, strain kgd1, stronger effect = lower value 0.174 | locus YIR030C, strain dcg1, stronger effect = lower value 0.095 | locus YJL092W, strain hpr5, stronger effect = lower value 0.0768 | locus YJL095W, strain BCK1 (second series), stronger effect = lower value 0.0748 | locus YJL095W, strain BCK1, stronger effect = lower value 0.081 and 0.123 | locus YJL115W, strain asf1, stronger effect = lower value 0.102 | locus YJL129C, strain trk1, stronger effect = lower value 0.148 | locus YJL134W, strain LCB3, stronger effect = lower value 0.0694 | locus YJL154C, strain vps35, stronger effect = lower value 0.0817 | locus YJL164C, strain tpk1, stronger effect = lower value 0.0873 | locus YJL166W, strain qcr8, stronger effect = lower value 0.0859 | locus YJL168C, strain set2, stronger effect = lower value 0.0922 | locus YJL187C, strain SWE1 (second series), stronger effect = lower value 0.064
